TDP1 block: TDP1 (human) enzyme inhibition. Q9NUW8. recombinant TDP1, AlphaScreen DNA substrate cleavage. Potency, µM (doses to about 130 µM), for inactives: at the highest dose activity change, negative = inhibition, actives largely listed as inhibitors. hit rate 0.28% among 350,000. AID 485290; further: on the % scale 0 is the no-effect control and ±100 the full control effect; nearly all actives have a fitted effect of over 40% in size
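Compounds were preincubated with Tdp1 (1 nM final) for 15 min at room temperature before substrate (15 nM final) started a 5 min reaction; beads (10 ug/ml final) were then added for 10 min before AlphaScreen detection.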
Sfp PPTase inh: inhibitors of Bacillus subtilis Sfp phosphopantetheinyl transferase; Biochemical Sfp PPTase activity, qHTS; Potency, µM, for the others: largest response in the series, negative = inhibition, usual class: inhibitors; hit rate 3.5% among 310,000; AID 1490;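 further: the enzyme is Sfp with the accession as filed and its product quenches rhodamine fluorescence; 0% = enzyme reaction without inhibitor and -100% = no enzyme wells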
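Step 1, compound plus 15 nM Sfp-PPTase, 15 min, room temperature. Step 2, add rhodamine-CoA (5 uM) and BHQ-2-YbbR (12.5 uM). Step 3, read 525/598 nm fluorescence at 0 and 30 min.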
JMJD2A Tudor: inhibitors of human JMJD2A Tudor domain. Potency, µM (highest dose often 114 µM), without a hit: at the highest dose activity change, negative = inhibition, hits mostly inhibitors. AlphaScreen JMJD2A-Tudor / H3K4me3 peptide binding. hit rate 4.4% among 390,000. O75164; further: on the % scale 0 is the no-effect control and ±100 the full control effect; nearly all actives have a fitted effect of over 50% in size
HP1b binding inh: inhibitors of HP1-beta chromodomain binding to methylated histone tails. P83916. AlphaScreen HP1-beta / biotin-H3K9me3 peptide binding. Potency, µM (doses to about 114 µM), for the others: top-dose activity change, negative = inhibition, actives largely listed as inhibitors. hit rate 0.56% among 390,000. AID 540317; further: nearly all actives have a fitted effect of over 70% in size
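HP1-beta protein (50 nM final) preincubated 30 min at room temperature with biotinylated H3(1-18)K9me3 peptide (50 nM) in PBS pH 7.4, 0.01% Tween-20, then compound added for 30 min. AlphaScreen streptavidin donor/nickel chelate acceptor beads (10 ug/mL final), 30 min dark, luminescence read.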
G9a block: blocks human histone lysine methyltransferase G9a | Q96KQ7 | G9a H3K9 monomethylation, AlphaScreen, 2 h | Potency, µM (top dose mostly 102 µM), inactives show at the highest dose activity, negative = inhibition, usual class: inhibitors | hit rate 8.8% among 350,000 | AID 504332; further: on the % scale 0 is the no-effect control and ±100 the full control effect; nearly all actives have a fitted effect of over 75% in size
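Enzyme 20 nM + cpd, 15 min RT; add b-H3K9 pep 500 nM / SAM 20 uM; 2 h RT; anti-H3K9me1 Ab 0.5 ug/mL + SA donor / anti-rabbit acceptor beads 20 ug/mL each, 10 min; AlphaScreen read.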
BAZ2B inh: inhibitors of human BAZ2B bromodomain; Potency, µM (highest dose often 114 µM), inactives show at the top dose activity change, negative = inhibition, usual class: inhibitors; Q9UIF8; AID 504333; hit rate 4.4% among 360,000; AlphaScreen BAZ2B-H3K14Ac peptide displacement; further: on the % scale 0 is the no-effect control and ±100 the full control effect; nearly all actives have a fitted effect of over 60% in size
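Protein-peptide AlphaScreen: BAZ2B 50 nM, b-H3K14Ac 50 nM, 1x PBS pH 7.4 + 0.01% Tween-20. Preincubation 30 min RT; cpd 30 min RT (top 110 uM); beads 20 min RT, light-protected.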
Numbers without * were called inactive; ? = inconclusive; . = no result shown; [ ] = remark or other dose. An excerpt weighted towards active compounds, which were near 12% of everything screened. The call rests on the fitted dose curve; in most records, active means well fitted curve in the direction sought with a large enough effect; inconclusive means small, poorly fitted or top-dose-only effect, or another doubt; inactive means no such curve, though single readings can be large; an effect the other way counts as inactive or inconclusive. Potency means the concentration at half of the fitted maximal effect.

SMILES	TDP1 block	Sfp PPTase inh	JMJD2A Tudor	HP1b binding inh	G9a block	BAZ2B inh
COc1ccc(CN2C(=O)N(c3ccccc3)C(=O)C2CC(=O)Nc2ccccc2)cc1OC (stereo unspecified)	5%	2%	-18%	2%	-25%	-12%
O=S(=O)(Cc1ccc(Cl)cc1)NCc1cccnc1	9%	-28%	3%	37%	.	3%
CC(=O)NC(NC(=S)Nc1ccc(S(N)(=O)=O)cc1)C(Cl)(Cl)Cl (stereo unspecified)	0%	15%	-11%	38%	45µM*	-5%
Cc1ccc(N=Nc2c(C)[nH]n(C(N)=S)c2=O)cc1C	0%	-20%	-9%	2%	2%[59 µM]	7%
COc1ccc2[nH]c(=O)c(CN(C(C)=O)C3CCCCC3)cc2c1	6%	11%	-19%	15%	9%	-1%
Cc1c(N=Nc2ccc(O)cc2)c(=O)n(-c2ccccc2)n1C	0%	13%	-22%	14%	-1%	?
COc1cc2[nH]c(=S)n(Cc3cccs3)c(=O)c2cc1OC	0%	8%	-7%	44%	11%	-10%
Cc1ccc(C(c2sc3nc(-c4ccco4)nn3c2O)N2CCN(Cc3ccccc3)CC2)cc1 (stereo unspecified)	10%	.	?	19%	?	?
S=C(NC1CCCCC1)NC1CCCCC1	3%	.	.	.	.	.
COC(=O)c1c(NC(=O)/C=C/C(=O)O)sc(C)c1-c1ccc(C(C)C)cc1	5%	12%	-29%	4%	?	?
COc1ccc(/C=C2\SC(=S)N(CCC(=O)Nc3ccc(C(=O)O)cc3)C2=O)cc1	.	-3%	-101%	50µM*	20%[0.501 µM]	35µM*
CC1CCC(NC(=O)c2ccc3c(c2)N(Cc2cccc(Cl)c2)C(=O)c2ccccc2S3=O)CC1 (stereo unspecified)	2%	.	-21%	1%	-3%[59 µM]	2%
O=C(O)c1cc(S(=O)(=O)O)cc(Nc2c3ccccc3nc3ccccc23)c1O	.	?	?	?	18µM*	?
COC(=O)c1ccc(N2CCN(CC(=O)c3ccc(-c4ccccc4)cc3)CC2)c([N+](=O)[O-])c1	7%	?	-27%	12%	45µM*	-36%[57.1 µM]
CC1CC(C)CN(C(=O)c2ccc3c(c2)N(Cc2ccccc2)CCS3)C1 (stereo unspecified)	5%	?	?	11%	40µM*	?
Cc1ccc(Nc2nc(N)c([N+](=O)[O-])c(N3CCCC(C)C3)n2)cc1C (stereo unspecified)	4%	11%	25µM*	?	20µM*	?
CN(C)c1ccccc1C(=O)N1CCCC(C(=O)c2ccc3ccccc3c2)C1 (stereo unspecified)	3%	-18%	?	-4%	50µM*	?
N#C/C(=N\Nc1ccc(S(=O)(=O)N2CCc3ccccc32)cc1)C(N)=S	11%	?	?	6.3µM*	16µM*	32µM*
COCCN=C1NN=C(c2ccc(NC(C)=O)cc2)CS1	5%	40µM*	-29%	-16%	?	-19%
CC(C)c1ccc(NC(=O)CCCC(=O)NCCc2ccccc2)cc1	.	5%	-10%	49%	.	-6%
O=C(c1ccccc1F)N1CCN(c2ccccc2F)CC1	-2%	-11%	-30%[57.1 µM]	?	17%[59 µM]	14%
O=C(NCC(Cl)c1ccc2ccccc2c1)c1c(F)cccc1F (stereo unspecified)	.	-27%	-16%	1%	?	?
CC(C)CCNC(=O)COc1ccc2c(c1)C(=O)CC(C)(C)O2	4%	10%	9%[57.1 µM]	33%	5%[12.7 µM]	2%
Clc1cc(Cl)c2nc(N3CCCC3)sc2c1	.	.	28%[57.1 µM]	157%	.	.
CN(Cc1ccccc1N1CCCC1)C(=O)c1cc2ccccc2o1	10%	.	40µM*	?	.	.
SMILES	TDP1 block	Sfp PPTase inh	JMJD2A Tudor	HP1b binding inh	G9a block	BAZ2B inh
CCN(CC)S(=O)(=O)c1ccc(C)c(NC(=S)N2CCN(C/C=C/c3ccccc3)CC2)c1	4%	-10%	-35%	15%	35µM*	?
CN(Cc1cccs1)c1ncnc2ccc(-c3ccc4c(c3)OCO4)cc12	-6%	.	?	.	.	.
CCNc1ncc2nc(CCc3ccccc3)c(=O)n(Cc3ccc(F)cc3)c2n1	.	24%	.	.	7%[0.501 µM]	.
COc1ccccc1C(=O)Nc1ccc(OC(C)C(=O)N2CCOCC2)cc1 (stereo unspecified)	-18%	.	1%	22%	4%[12.7 µM]	8%
CCn1c(N2CCN(S(=O)(=O)c3ccc(OC)cc3)CC2)nc2ccccc21	.	-11%	-17%	23%	15%	1%
Cn1c(SCC(=O)O)nnc1-c1ccc(NC(=O)c2ccc(Cl)c(Cl)c2)cc1	-3%	12%	-8%	24%	50µM*	-1%
Cc1nc2ccc(NS(=O)(=O)c3c(F)cc(F)cc3Br)cc2s1	2%	.	-25%	50%	17%[12.7 µM]	10%
COc1ccccc1CNc1nc(C)c(C(=O)N(C)C)s1	13%	45µM*	-6%	?	14µM*	-22%
CC(C)S(=O)(=O)c1cnc(-c2ccccn2)nc1N	0%	14%	50µM*	17%	-5%	56µM*
CCN(CC)c1ccc(NC(=O)Cn2c3ncccc3c(=O)n2-c2ccccc2)c(C)c1	3%	.	-19%	12%	?	-2%
Cc1ccc(Cl)cc1-n1c(=O)c2sc3ccccc3c2n(Cc2ccccc2)c1=O	-9%	.	-2%	26%	7%[59 µM]	-3%
O=c1[nH][nH]c(C(F)(F)F)c1/C=N/N1CCOCC1	4%	-7%	-15%	23%	40µM*	-29%
COc1ccc(OCc2nn3c(-c4ccco4)nnc3s2)cc1	-9%	-6%	-25%	6%	?	-37%
O=c1cnnc(Nc2ccc(Nc3ccccc3)cc2)[nH]1	8%	15%	?	-8%	40µM*	-36%
Cc1ccc(C(C)c2c(C)c([N+](=O)[O-])cc(C)c2[N+](=O)[O-])cn1 (stereo unspecified)	.	-6%	-28%	8%	-1%	-37%
O=C(c1ccco1)N1CCN(C/C=C/c2ccccc2)CC1	5%	-3%	-14%[11.4 µM]	0%	56µM*	4%
CC(=O)Nc1ccc(S(=O)(=O)Nc2nnc(Cc3ccc(Cl)cc3)s2)cc1	3%	?	1%	0%	22µM*	-24%
CC(C)Oc1ccc(S(=O)(=O)N2CCOCC2)cc1NC(=O)CC1OC(=O)c2ccccc21 (stereo unspecified)	.	.	-11%	16%	16µM*	-3%
Cc1cccc(CNc2cc(-c3ccc(N(C)C)cc3)ncn2)c1	18%[56.1 µM]	-28%	.	.	.	.
CC(=O)Nc1cccc(OCCCOc2cccc([N+](=O)[O-])c2)c1	.	.	-33%	7%	.	.
O=c1c2c3c(sc2n2c(=S)[nH]nc2n1-c1ccccc1)CCC3	.	-20%	3.2µM*	4%	.	-2%

Screens as filed in PubChem.
